The source of these data is PubChem BioAssay.

In experiment [1] the test system is TRPC4 beta (transient receptor potential cation channel C4), mouse. Kind of experiment: activators of mouse TRPC4 channel, confirmation, cell-based, Fluo4 calcium, HEK293 TRPC4beta/mu-opioid, duplicates, 10 µM (AID 2426;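 active means fluorescence ratio normalized to control raised more than 50% in primary screen plus both repeat runs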). To be noted: Fluo4 calcium fluorescence, at 10 µM; hits give high values.
For experiment [2], the system named is transient receptor potential cation channel C4 beta (TRPC4), mouse. Kind of experiment: activators of mouse TRPC4 channel, confirmation, cell-based, second round, Fluo4, HEK293 TRPC4beta/mu-opioid, 1 µM (AID 2461;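 active means primary screen active and over 50% activation in each of two duplicate runs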). To be noted: Fluo4 calcium fluorescence, at 1 µM; hits give high values.
Experiment [3] concerns TRPC4 (transient receptor potential cation channel C4 beta), mouse. Kind of experiment: positive allosteric modulators of mouse TRPC4, confirmation, cell-based, second round, Fluo-4, HEK293 TRPC4beta/mu-opioid, 1 µM (AID 2554;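 active means primary screen hit whose fluorescence ratio, in both repeats, exceeds the weak agonist control mean by 3 SD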). To be noted: DAMGO EC20, Fluo-4 calcium flux, at 1 µM; hits give high values.
Experiment [4] has as its system TRPC4 beta (transient receptor potential cation channel C4), mouse. In words: positive allosteric modulators of mouse TRPC4, confirmation, cell-based, Fluo-4, HEK293 TRPC4beta/mu-opioid (AID 2555;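 active means primary screen hit whose calcium fluorescence ratio, in both repeats, exceeds the weak agonist control mean by 3 SD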). To be noted: DAMGO EC20, Fluo-4 calcium flux, at 10 µM; hits give high values.
The target in experiment [5] is Short transient receptor potential channel 4 (Mus musculus) (UniProt Q9QUQ5). In words: inhibitors of mouse TRPC4 channel, confirmation, cell-based, Fluo4, HEK293 TRPC4beta/mu-opioid (AID 2636;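 active means calcium signal cut by more than 3 SD below the full-agonist control yet still positive, in both repeats and the earlier primary screen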). To be noted: DAMGO, Fluo4 calcium flux, at 10 µM; hits give high values.
Sequence of Short transient receptor potential channel 4 (Mus musculus) (Q9QUQ5 whole entry, looked up): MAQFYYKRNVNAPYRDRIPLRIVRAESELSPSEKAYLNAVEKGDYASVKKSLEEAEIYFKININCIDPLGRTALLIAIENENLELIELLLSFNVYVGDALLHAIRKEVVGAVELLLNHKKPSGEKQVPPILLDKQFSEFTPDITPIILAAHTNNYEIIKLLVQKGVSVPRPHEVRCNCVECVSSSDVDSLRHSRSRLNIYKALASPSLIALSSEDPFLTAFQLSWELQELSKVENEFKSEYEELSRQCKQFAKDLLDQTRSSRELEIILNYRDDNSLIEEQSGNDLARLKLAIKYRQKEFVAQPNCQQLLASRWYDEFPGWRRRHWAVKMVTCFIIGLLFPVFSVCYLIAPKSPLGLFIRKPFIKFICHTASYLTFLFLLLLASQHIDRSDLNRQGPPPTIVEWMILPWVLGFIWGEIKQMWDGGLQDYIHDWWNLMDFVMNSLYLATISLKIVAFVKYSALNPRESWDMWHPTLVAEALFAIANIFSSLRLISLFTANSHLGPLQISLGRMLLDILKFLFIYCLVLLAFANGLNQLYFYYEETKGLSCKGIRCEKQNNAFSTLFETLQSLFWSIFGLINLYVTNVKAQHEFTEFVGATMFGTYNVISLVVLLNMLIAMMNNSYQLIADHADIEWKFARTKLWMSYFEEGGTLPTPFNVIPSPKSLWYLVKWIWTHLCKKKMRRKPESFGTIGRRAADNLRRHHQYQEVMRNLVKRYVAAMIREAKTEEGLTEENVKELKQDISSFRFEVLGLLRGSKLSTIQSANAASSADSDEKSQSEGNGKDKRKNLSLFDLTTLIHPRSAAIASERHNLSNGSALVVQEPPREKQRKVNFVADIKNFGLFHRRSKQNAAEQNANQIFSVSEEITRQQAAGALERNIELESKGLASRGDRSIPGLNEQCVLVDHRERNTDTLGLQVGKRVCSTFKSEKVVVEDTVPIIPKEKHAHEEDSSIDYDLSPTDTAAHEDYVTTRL
The target is the same in experiment [6]. In words: inhibitors of mouse TRPC4 channel, confirmation, cell-based, second round, Fluo4, HEK293 TRPC4beta/mu-opioid, 1 µM (AID 2637;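 active means calcium signal ratio cut to more than 3 SD under the fully stimulated control mean yet still positive, in both repeats and the primary screen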). To be noted: Fluo4 calcium flux, DAMGO, at 1 µM; hits give high values.
The target is the same in experiment [7]. In words: mouse TRPC4 channel activators, dose response, cell-based, HEK293 TRPC4/mu-opioid, Fluo-4 calcium (AID 434937;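 active means primary screen activator hit with a dose response curve and TRPC4 channel activation at any tested dose; inactive means no activation, no dose response, or not a primary hit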). The settings on record: HEK293 TRPC4 cells, Fluo-4 calcium fluorescence ratio; series mostly up to 20 µM.
Experiment [8] shares this target. In words: TRPC4 positive allosteric modulators, dose response, cell-based, HEK293 TRPC4/mu-opioid, Fluo-4 calcium, EC20 DAMGO (AID 434941;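 active means earlier screen potentiator hit that boosts the TRPC4 ion channel at some dose, with a dose response; inactive means no potentiation, no dose response, or not a prior hit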;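 further: calcium entry triggered by an EC20 dose of DAMGO at the co-expressed mu-opioid receptor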). To be noted: HEK293 TRPC4/mu-opioid cells, Fluo-4 calcium fluorescence; series mostly up to 20 µM.
Experiment [9] shares this target. In words: mouse TRPC4 channel inhibitors, dose response, cell-based, HEK293 TRPC4/mu-opioid, Fluo-4 calcium (AID 434942;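 active means primary screen inhibitor hit that blocks the TRPC4 channel at some tested dose, yielding a dose curve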). To be noted: HEK293 TRPC4/mu-opioid cells, DAMGO-evoked Fluo-4 calcium ratio; series mostly up to 20 µM.
Experiment [10] deals with Short transient receptor potential channel 6 (Mus musculus) (UniProt Q61143). Kind of experiment: inhibition of mouse TRPC6 channel, confirmation, selectivity assay for TRPC4 inhibitor project, cell-based, HEK293, membrane potential dye, duplicate (AID 434948;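 active means active in primary screen and both duplicates, each dropping signal beyond three positive-control SD with fluorescence still positive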). To be noted: HEK293 TRPC6, membrane potential dye fluorescence, at 10 µM, stimulated with maximal-effect acetylcholine; hits give high values.
Sequence of Short transient receptor potential channel 6 (Mus musculus) (Q61143 whole entry, looked up): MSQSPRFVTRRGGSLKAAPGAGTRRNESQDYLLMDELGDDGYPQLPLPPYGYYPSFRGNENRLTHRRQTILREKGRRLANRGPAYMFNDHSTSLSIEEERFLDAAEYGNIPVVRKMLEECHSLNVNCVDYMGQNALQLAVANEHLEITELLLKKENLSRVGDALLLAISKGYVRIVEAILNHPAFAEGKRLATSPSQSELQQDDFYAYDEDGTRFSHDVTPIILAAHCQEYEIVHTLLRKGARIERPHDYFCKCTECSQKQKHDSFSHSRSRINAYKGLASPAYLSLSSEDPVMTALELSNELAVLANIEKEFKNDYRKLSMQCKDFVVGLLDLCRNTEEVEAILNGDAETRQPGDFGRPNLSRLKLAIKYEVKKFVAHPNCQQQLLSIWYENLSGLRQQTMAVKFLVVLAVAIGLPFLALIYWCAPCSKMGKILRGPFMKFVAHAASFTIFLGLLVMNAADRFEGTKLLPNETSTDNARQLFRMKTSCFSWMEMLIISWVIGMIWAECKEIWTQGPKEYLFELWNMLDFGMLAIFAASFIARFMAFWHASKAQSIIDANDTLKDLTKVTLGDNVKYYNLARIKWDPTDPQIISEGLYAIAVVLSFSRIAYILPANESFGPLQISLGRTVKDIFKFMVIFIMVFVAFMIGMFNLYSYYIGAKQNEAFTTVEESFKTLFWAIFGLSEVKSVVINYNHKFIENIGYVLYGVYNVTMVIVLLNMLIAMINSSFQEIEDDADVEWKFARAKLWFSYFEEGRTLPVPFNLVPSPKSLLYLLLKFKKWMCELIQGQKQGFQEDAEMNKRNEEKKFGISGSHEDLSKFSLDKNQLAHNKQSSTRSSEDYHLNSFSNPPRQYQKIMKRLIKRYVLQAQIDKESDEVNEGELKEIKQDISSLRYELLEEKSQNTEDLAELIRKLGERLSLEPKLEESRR

For experiment [11] the target is unchanged. Kind of experiment: activation of mouse TRPC6 channel, confirmation, selectivity assay for TRPC4 activator project, cell-based, HEK293, membrane potential dye, duplicate (AID 434950;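 active means membrane potential signal rise above negative control mean plus 3 SD in both duplicates, also active in the earlier TRPC4 screen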). To be noted: HEK293 TRPC6, membrane potential fluorescence, at 10 µM; hits give high values.
For experiment [12] the target is unchanged. Kind of experiment: TRPC6 potentiation by TRPC4 potentiator hits, confirmation, selectivity assay for TRPC4 potentiator project, HEK293 cells, membrane potential dye, duplicate (AID 434952;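 active means compound raising the membrane signal above positive-control mean plus 3 SD in both repeats, and a primary screen hit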). The settings on record: HEK293 TRPC6, membrane potential dye fluorescence, at 10 µM, maximal acetylcholine added after compound; hits give high values.
Experiment [13] has as its target Short transient receptor potential channel 4 (Mus musculus) (UniProt Q9QUQ5). Kind of experiment: calcium flux activators in TRPC4/5HT1a cells, counter-screen for TRPC4 activator project, cell-based, second counter screen, HEK293 TRPC4/5HT1a, Fluo-4 (AID 434977). To be noted: Fluo-4 calcium flux, at 10 µM; hits give high values.
Experiment [14] is described as follows: calcium flux inhibitors in TRPC4/5HT1a cells, confirmation, counter-screen for TRPC4 inhibitor project, cell-based, second counter screen, HEK293 TRPC4/5HT1a, Fluo-4 (AID 434978;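 active means primary screen active whose calcium signal fell more than 3 SD beyond the full-serotonin control mean in both duplicate plates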;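 further: serotonin given first at submaximal then at maximal dose after compound preincubation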). The settings on record: Fluo-4 calcium flux, at 10 µM, serotonin added to trigger calcium flux; hits give high values.
In experiment [15] the test system is TRPC4 (mouse), co-expressed with 5HT1a in HEK293. In words: calcium flux potentiators in TRPC4/5HT1a cells, confirmation, counter-screen for TRPC4 potentiator project, cell-based, second counter screen, HEK293 TRPC4/5HT1a, Fluo-4 (AID 434979;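 active means signal rise over 3 SD above mean of control wells given weak agonist, in both repeats and first screen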). To be noted: Fluo-4 calcium flux, at 10 µM, serotonin added at its EC20 dose; hits give high values.
Experiment [16] is described as follows: calcium flux activation in mu-opioid HEK293 cells, confirmation, counter-screen for TRPC4 activator project, cell-based, HEK293 mu-opioid receptor line (AID 449723;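 active means hit in primary screen, with calcium signal over 5 SD above buffer well mean in both duplicates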;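 further: counter screen cells carry the mu-opioid receptor alone and lack TRPC4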). The settings on record: Fluo-4 calcium fluorescence, at 10 µM; hits give high values.
The nature of experiment [17]: calcium flux enhancement in mu-opioid HEK293 cells, confirmation, counter-screen for TRPC4 allosteric potentiator project, cell-based, HEK293 mu-opioid receptor line (AID 449724;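 active means calcium signal rise more than 3 SD above the low-dose agonist control mean, in both duplicate plates and the primary screen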;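 further: HEK293 cells carrying mu-opioid receptor only with no TRPC4 channel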). The settings on record: Fluo-4 calcium flux, at 10 µM, compound added before EC20 DAMGO stimulus; hits give high values.
Experiment [18] is described as follows: nonspecific thallium flux increase in parental CHO-K1, confirmation, counter-screen for KCNQ2 potentiator project, cell-based, FluxOR thallium flux, duplicate (AID 2282;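 active means signal rise of at least 3 SD above the untreated control mean, in both duplicate wells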;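 further: counter screen of KCNQ2 potentiator hits so any rise reflects channel-independent effects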). The settings on record: parental CHO-K1 cells, FluxOR thallium flux fluorescence; at 10 µM; hits give high values; zero = vehicle mean+3SD, 100% = vehicle-minus-blank window.
Experiment [19] addresses Potassium voltage-gated channel subfamily KQT member 1 (Homo sapiens) (UniProt P51787). Kind of experiment: human KCNQ1 channel potentiation off-target, confirmation, selectivity assay for KCNQ2 potentiator project, cell-based, CHO, FluxOR thallium flux (AID 2283;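 active means fluorescence ratio rise of at least 3 SD of vehicle wells above their mean, in both replicate wells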;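 further: 0% = vehicle mean plus 3 SD and 100% = vehicle minus unstimulated blank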). To be noted: CHO KCNQ1 stable, FluxOR thallium flux fluorescence; at 10 µM; hits give high values; beyond 3SD, as % of vehicle-control signal.

Experiment [20] concerns the target Potassium voltage-gated channel subfamily KQT member 2 (Rattus norvegicus) (UniProt O88943). In words: rat KCNQ2 channel potentiators, confirmation, cell-based, CHO, FluxOR thallium flux, duplicate (AID 2287;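 active means fluorescence ratio rising 3 SD or more over the vehicle control mean in both replicates, plus primary screen hit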;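 further: peak minus minimum thallium fluorescence divided by baseline after K/Tl stimulus; 0% = vehicle mean plus 3 SD and 100% = vehicle minus unstimulated blank difference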). To be noted: CHO-KCNQ2 cells, FluxOR thallium flux fluorescence; at 10 µM; hits give high values.
Experiment [21] concerns the target Inward rectifier potassium channel 2 (Mus musculus) (UniProt P35561). In words: PubChem AID 2345.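 Further: 0% = vehicle mean plus 3 SD and 100% = vehicle minus no-stimulus blank window.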 To be noted: HEK293 Kir2.1, FluxOR thallium flux fluorescence; at 10 µM; hits give high values.
The target in experiment [22] is Potassium voltage-gated channel subfamily KQT member 2 (Rattus norvegicus) (UniProt O88943). In words: potentiators of retigabine-insensitive KCNQ2 W236L, mechanism study for KCNQ2 potentiator project, cell-based, rat KCNQ2 W236L, CHO, automated patch clamp (AID 2558;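 active means current increase at least 3 SD of the untreated controls above them in both duplicate recordings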). To be noted: at 25 µM; outcome: automated patch clamp current.

Unmarked numbers belong to inactive results. For some assays here: Entries with a potency or affinity are not part of this list. The list shows a part of the results. Active and inactive are the calls of the source.

Sequence of Potassium voltage-gated channel subfamily KQT member 1 (Homo sapiens) (P51787 whole entry, looked up): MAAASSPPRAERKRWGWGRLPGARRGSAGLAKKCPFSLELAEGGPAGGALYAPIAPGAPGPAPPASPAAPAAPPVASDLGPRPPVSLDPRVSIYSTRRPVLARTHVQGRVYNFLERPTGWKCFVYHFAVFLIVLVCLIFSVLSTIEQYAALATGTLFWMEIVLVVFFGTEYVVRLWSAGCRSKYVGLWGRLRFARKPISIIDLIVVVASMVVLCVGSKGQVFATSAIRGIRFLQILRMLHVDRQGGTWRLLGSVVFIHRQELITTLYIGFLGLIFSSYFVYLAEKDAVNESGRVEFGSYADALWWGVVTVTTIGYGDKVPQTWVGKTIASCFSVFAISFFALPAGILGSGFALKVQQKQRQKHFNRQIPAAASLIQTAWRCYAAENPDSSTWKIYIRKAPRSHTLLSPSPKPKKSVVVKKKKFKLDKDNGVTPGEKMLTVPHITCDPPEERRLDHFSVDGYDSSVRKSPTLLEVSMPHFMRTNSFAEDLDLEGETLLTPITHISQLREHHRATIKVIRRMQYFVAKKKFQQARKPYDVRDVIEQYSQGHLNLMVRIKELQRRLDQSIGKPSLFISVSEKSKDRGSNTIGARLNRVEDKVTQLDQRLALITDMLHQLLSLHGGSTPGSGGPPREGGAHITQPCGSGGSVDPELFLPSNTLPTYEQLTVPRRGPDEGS
Sequence of Inward rectifier potassium channel 2 (Mus musculus) (P35561 whole entry, looked up): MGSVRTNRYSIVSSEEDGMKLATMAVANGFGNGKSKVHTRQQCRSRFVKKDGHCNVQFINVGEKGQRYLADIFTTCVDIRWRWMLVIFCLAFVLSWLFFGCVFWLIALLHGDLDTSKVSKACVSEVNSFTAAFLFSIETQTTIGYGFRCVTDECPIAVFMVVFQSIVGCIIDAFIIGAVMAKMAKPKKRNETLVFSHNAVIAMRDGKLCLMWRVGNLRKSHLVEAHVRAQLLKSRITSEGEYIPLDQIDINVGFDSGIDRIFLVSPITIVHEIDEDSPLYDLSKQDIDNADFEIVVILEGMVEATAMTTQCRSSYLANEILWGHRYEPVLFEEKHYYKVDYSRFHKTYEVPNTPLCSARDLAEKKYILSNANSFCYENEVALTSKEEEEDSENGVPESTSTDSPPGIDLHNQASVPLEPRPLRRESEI

Consider `Cc1ccc(NC(=O)CN(C)C(=O)CNC(=O)c2sc3ccccc3c2Cl)cc1`, for which the result in experiment [1], in experiment [2], in experiment [3], in [4], in [5] and in [6] was inactive. The result in experiment [7], in experiment [8], in [9], in experiment [10], in [11] and in [12] was inactive. For the same compound, the outcome in [13], in [14], in experiment [16] and in experiment [17] was inactive. Further, the potentiation in [15] is 29.5% (active).

On to `CCN(CC)CC(=O)Nc1ccccc1SCC(=O)Nc1ccsc1C(=O)OC`, for which the outcome in experiment [1], in experiment [2], in experiment [3], in experiment [4], in [5] and in [6] was inactive. Also, the outcome in experiment [7], in experiment [8], in experiment [9], in [10], in experiment [11] and in [12] was inactive. For the same compound, the result in experiment [13], in [14], in [15], in experiment [16] and in experiment [17] was inactive.

With `CC(=O)NNC(=O)c1csc(Cc2c(Cl)sc3ccc(Cl)cc23)n1`, the activity increase over 3SD of controls in experiment [18] was 26.3% (active). Also, in [19], the activation over 3SD threshold was -5%. Also, the potentiation, less the hit threshold in [20] was 12.3% (active). In [21], the activity over 3SD threshold is -69.1%. For the same compound, the current increase over 3SD of negative controls (%), hits give high values in experiment [22] was 1.62% (active).

As for `COc1ccc(-c2cc(C(=O)N3CC(C)CC(C)C3)c3ccccc3n2)cc1` (configuration not stated), the result in experiment [1], in experiment [2], in experiment [3], in experiment [4], in experiment [5] and in experiment [6] was inactive. The outcome in [7], in experiment [8], in experiment [9], in [10], in [11] and in experiment [12] was inactive. The outcome in experiment [13], in experiment [14], in [15], in [16] and in [17] was inactive.

With `COC(=O)c1ccccc1NC(=O)c1cnn2cccnc12`, the result in experiment [1], in experiment [2], in experiment [3], in experiment [5], in experiment [6] and in experiment [7] was inactive. The outcome in experiment [8], in experiment [9], in [10], in [11], in experiment [12] and in [13] was inactive. In addition, the outcome in [14], in experiment [16] and in experiment [17] was inactive. Also, the potentiation in [4] is 16% (active); in experiment [15], 40.2% (active).

As to `c1ccc(Nc2nc(N3CCCCC3)nc(N3CCNCC3)n2)cc1`, the outcome in [1], in experiment [2], in [3], in experiment [4], in experiment [5] and in experiment [6] was inactive. Besides, the outcome in experiment [7], in experiment [8], in [9], in experiment [10], in experiment [11] and in [12] was inactive. Besides, the result in experiment [13], in experiment [14], in experiment [16] and in experiment [17] was inactive. The potentiation in experiment [15] was 44.6% (active).

In the case of `COCCNC(=O)/C(C#N)=C/c1cc(C(C)C)c(OC)cc1C`, the result in [1], in experiment [2], in experiment [3], in experiment [5], in [6] and in experiment [7] was inactive. In addition, the result in experiment [8], in [9], in [10], in experiment [11], in [12] and in experiment [13] was inactive. For the same compound, the outcome in [14], in [16] and in experiment [17] was inactive. The potentiation in experiment [4] was 14% (active); in experiment [15], 20.4% (active).

Turning to `Cc1cc(C(=O)OCC(=O)Nc2ccc(F)c(F)c2)c(C)o1`, the activity increase over 3SD of controls in [18] is -17.5%. The activation over 3SD threshold in experiment [19] is -23.1%. Also, in [20], the potentiation, less the hit threshold is 17.6% (active). In addition, the result in experiment [22] was inactive.

With `CC(C)(C)C1CCC(C(=O)NCC(c2cccs2)N2CCOCC2)CC1` (configuration not stated), the activity increase over 3SD of controls in experiment [18] is -27.5%. In addition, the activation over 3SD threshold in experiment [19] was -18.7%. For the same compound, the potentiation, less the hit threshold in experiment [20] was 13.3% (active). Moreover, the activity over 3SD threshold in experiment [21] is -57.7%. Moreover, in experiment [22], the result was inactive.

`CN(C)c1ccc(C(=S)N2CCN(c3ccc([N+](=O)[O-])cc3)CC2)cc1`: the outcome in experiment [1], in [2], in experiment [3], in [4], in experiment [5] and in experiment [6] was inactive. Further, the result in experiment [7], in [8], in experiment [9], in experiment [10], in [11] and in [12] was inactive. For the same compound, the outcome in experiment [13], in experiment [14], in experiment [16] and in experiment [17] was inactive. In [15], the potentiation is 8.7% (active).

Consider `COc1cccc(NC(=O)COc2c(F)c(F)c(C(F)(F)F)c(F)c2F)c1`, for which the outcome in [1], in experiment [2], in experiment [3], in experiment [4], in [5] and in experiment [6] was inactive. In addition, the outcome in experiment [7], in experiment [8], in experiment [9], in experiment [10], in experiment [11] and in [12] was inactive. Besides, the outcome in experiment [13], in [14], in [15], in [16] and in experiment [17] was inactive.

Turning to `N=c1oc2ccc(Cl)cc2cc1C(=O)NC1CCCCCC1`, the result in [1], in experiment [2], in experiment [3], in experiment [4], in [5] and in experiment [6] was inactive. Also, the outcome in experiment [7], in experiment [8], in experiment [9], in [10], in experiment [11] and in experiment [12] was inactive. Further, the outcome in experiment [13], in experiment [14], in [15], in [16] and in experiment [17] was inactive.
